From PubChem BioAssay (NCI)
About 79,000 compounds went through this panel and 15% of them were active in at least one assay; those are over-represented in the sample as a whole. Calls of active or inactive are those of the source. No stated cut-off is given here; in the data, active means growth inhibition above about 70%; inactive means the rest.

Legend:
[1] = NCI Yeast Anticancer Drug Screen. Data for the rad50 strain (AID 155);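 further: 0% = growth of vehicle-only cultures of the same strain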; details: S. cerevisiae rad50 strain growth inhibition, active compounds read high
Outline: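 Growth of the mutant yeast was measured after compound exposure and referenced to vehicle-treated cultures.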

[2] = NCI Yeast Anticancer Drug Screen. Data for the mec2-1 strain (AID 157); details: S. cerevisiae mec2-1 strain, active compounds read high
Outline: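 mec2-1 yeast strain, carrying an alteration in DNA damage repair or cell cycle control, was exposed to compounds; growth inhibition was measured relative to vehicle-treated controls.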

[3] = NCI Yeast Anticancer Drug Screen. Data for the sgs1 mgt1 strain (AID 161);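 further: 0% = growth of cultures given vehicle only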; details: S. cerevisiae sgs1 mgt1 strain, active compounds read high
Outline: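 This yeast growth screen uses a strain with defined DNA-repair lesions; compound-treated growth is compared with vehicle-treated growth.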

[4] = NCI Yeast Anticancer Drug Screen. Data for the cln2 rad14 strain (AID 165);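 further: 0% = growth equal to vehicle treated cultures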; details: S. cerevisiae cln2 rad14 strain, active compounds read high
Outline: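 Yeast carrying cln2 and rad14 alterations (cell cycle control and DNA damage repair) were exposed to compounds. Growth inhibition was measured against vehicle-treated controls.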

[5] = NCI Yeast Anticancer Drug Screen. Data for the bub3 strain (AID 167); details: S. cerevisiae bub3 mutant strain, active compounds read high
Outline: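 Whole-cell yeast assay. The mutant strain was incubated with compounds, and growth inhibition was determined by comparison with vehicle-treated cells.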

[6] = NCI Yeast Anticancer Drug Screen. Data for the mlh1 rad18 strain (AID 175); details: S. cerevisiae mlh1 rad18 strain growth inhibition, active compounds read high
Outline: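 Growth inhibition of the yeast strain was measured after compound exposure and expressed relative to vehicle-treated controls. The strain carries defined defects in DNA damage repair.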

[7] = at 5.0 µM (retest, dose inferred, filed as 0.5)
[8] = at 50.0 µM (retest, dose inferred, filed as 5.0)

Measured: growth inhibition

Cc1cc(N/N=C/c2ccc([N+](=O)[O-])o2)c2cc3c(cc2n1)OCO3
inactive: [1]; [7] 23% | [2]; [7] 16% | [3]; [7] 33% | [4]; [7] 4% | [5]; [7] 8% | [6]; [7] 23%
active: [1]; [8] 99% | [1]; at 50.0 µM 96.7% | [2]; [8] 100% | [2]; at 50.0 µM 92.3% | [3]; [8] 99% | [3]; at 50.0 µM 97.5% | [4]; [8] 99% | [4]; at 50.0 µM 92.7% | [5]; [8] 99% | [5]; at 50.0 µM 90.5% | [6]; [8] 99% | [6]; at 50.0 µM 95.3%

C[C@]12C/C(=C/C(F)(F)F)C(=O)C[C@@H]1CC[C@@H]1[C@@H]2CC[C@]2(C)[C@@H](C(=O)O)CC[C@@H]12
active: [1]; [8] 91% | [2]; [7] 92% | [2]; [8] 97% | [3]; [7] 87% | [3]; [8] 95% | [3]; at 50.0 µM 72.1% | [4]; [8] 87% | [5]; [7] 89% | [5]; [8] 95% | [6]; [7] 93% | [6]; [8] 96%
inactive: [1]; [7] 32% | [1]; at 50.0 µM 31.5% | [2]; at 50.0 µM 39.4% | [4]; [7] 24% | [4]; at 50.0 µM 55.7% | [5]; at 50.0 µM 26.1% | [6]; at 50.0 µM 48.4%

CN(c1ccccc1)N(C)c1ccccc1
inactive: [1]; [7] -1% | [1]; [8] 22% | [1]; at 50.0 µM 40.6% | [2]; [7] -3% | [2]; [8] -1% | [2]; at 50.0 µM -3.45% | [3]; [7] -5% | [3]; [8] -16% | [3]; at 50.0 µM -17.4% | [4]; [7] 8% | [4]; [8] 15% | [4]; at 50.0 µM -33.2% | [5]; [7] 5% | [5]; [8] 5% | [5]; at 50.0 µM -7.8% | [6]; [7] 3% | [6]; [8] 26% | [6]; at 50.0 µM 4%

CC(=O)CC(=O)OCc1ccccc1
active: [1]; [8] 97% | [1]; at 50.0 µM 94.5% | [2]; [8] 98% | [2]; at 50.0 µM 97.2% | [3]; [8] 96% | [3]; at 50.0 µM 98% | [4]; [8] 89% | [4]; at 50.0 µM 87.2% | [5]; [8] 98% | [5]; at 50.0 µM 96% | [6]; [8] 98% | [6]; at 50.0 µM 97.7%
inactive: [1]; [7] 12% | [2]; [7] 4% | [3]; [7] 1% | [4]; [7] 4% | [5]; [7] 8% | [6]; [7] 14%

COc1ccc2nc3cc([N+](=O)[O-])ccc3c(NCCO)c2c1
inactive: [1]; [7] -24% | [1]; at 50.0 µM 58.5% | [2]; [7] -9% | [2]; [8] 66% | [2]; at 50.0 µM 47.8% | [3]; [7] -26% | [3]; at 50.0 µM 44.6% | [4]; [7] -6% | [5]; [7] -18% | [5]; [8] 30% | [5]; at 50.0 µM 49% | [6]; [7] 4% | [6]; at 50.0 µM 49.9%
active: [1]; [8] 77% | [3]; [8] 80% | [4]; [8] 89% | [4]; at 50.0 µM 75.1% | [6]; [8] 82%

O=C(c1c(F)c(F)c(F)c(F)c1F)n1c(=S)n(C(=O)c2c(F)c(F)c(F)c(F)c2F)c2ccccc21
active: [1]; [8] 96% | [2]; [8] 90% | [2]; at 50.0 µM 71.4% | [3]; [8] 93% | [5]; [8] 91% | [6]; [8] 95% | [6]; at 50.0 µM 86.1%
inactive: [1]; [7] 11% | [1]; at 50.0 µM 42% | [2]; [7] 19% | [3]; [7] 14% | [3]; at 50.0 µM 62.3% | [4]; [7] -2% | [4]; [8] 53% | [4]; at 50.0 µM 8.45% | [5]; [7] 2% | [5]; at 50.0 µM 49.1% | [6]; [7] 29%

Cc1c(C[n+]2cc3ccccc3cc2/C=N/O)ccc2ccccc12
active: [5]; at 50.0 µM 97.2%
inactive: [1]; [7] 1% | [1]; [8] 31% | [1]; at 50.0 µM 19.1% | [2]; [7] 3% | [2]; [8] 39% | [2]; at 50.0 µM 10.1% | [3]; [7] 2% | [3]; [8] 31% | [3]; at 50.0 µM 5.5% | [4]; [7] -2% | [4]; [8] -6% | [4]; at 50.0 µM -3.1% | [5]; [7] 1% | [5]; [8] 19% | [6]; [7] 1% | [6]; [8] 37% | [6]; at 50.0 µM 16.8%

CCCN(CCC)C(=O)CCC(C)=O
inactive: [1]; [7] 0% | [1]; [8] -3% | [1]; at 50.0 µM -13.8% | [2]; [7] 1% | [2]; [8] 2% | [2]; at 50.0 µM -7.5% | [3]; [7] 1% | [3]; [8] -1% | [3]; at 50.0 µM -23.8% | [4]; [7] -7% | [4]; [8] 3% | [4]; at 50.0 µM 41.5% | [5]; [7] -1% | [5]; [8] -3% | [5]; at 50.0 µM -18.4% | [6]; [7] 1% | [6]; [8] -3% | [6]; at 50.0 µM 17.1%

Cc1cccc(NC(=O)C(=O)C(C2OC(=O)c3ccccc32)[N+](=O)[O-])c1C (stereo not given)
active: [1]; at 50.0 µM 85.4% | [2]; [8] 82% | [2]; at 50.0 µM 86.8% | [3]; [8] 75% | [3]; at 50.0 µM 87.7% | [4]; [8] 79% | [4]; at 50.0 µM 90.4% | [5]; [8] 92% | [5]; at 50.0 µM 88.3% | [6]; [8] 89% | [6]; at 50.0 µM 83.3%
inactive: [1]; [7] 8% | [1]; [8] 69% | [2]; [7] -24% | [3]; [7] 9% | [4]; [7] 27% | [5]; [7] -13% | [6]; [7] -21%

CCN(CC)c1ccc(NC(C(=O)c2ccccc2)c2ccc3c(c2)OCO3)cc1 (stereo not given)
inactive: [1]; [7] -23% | [1]; [8] -26% | [1]; at 50.0 µM 27.2% | [2]; [7] -3% | [2]; [8] 5% | [2]; at 50.0 µM 32.7% | [3]; [7] -23% | [3]; [8] 14% | [3]; at 50.0 µM 46.1% | [4]; [7] -1% | [4]; [8] -10% | [4]; at 50.0 µM -8.35% | [5]; [7] 3% | [5]; [8] 14% | [5]; at 50.0 µM 25.9% | [6]; [7] -4% | [6]; [8] 12% | [6]; at 50.0 µM 42.5%
